# Where “and” joins values, the source holds several entries; their conditions need not be identical. Equal entries are not always repeated. Hit rate of the full screen: of about 5,500 compounds, about 2,000 (36%) were called active. About 18% were inconclusive and are not listed. The list shows a part of the results. Unmarked numbers belong to inactive results. Rule as the data show it: active = normalized growth mostly below about 0.91 (no sharp cut-off); inconclusive = no clear call, values can overlap the other calls; inactive = mostly above about 0.92.
# Experiment: chemical genetic growth profiling, strain panel (AID 1159580);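 also: tested at 20 µM; growth read once vehicle control cultures reached saturation at 30 °C; 1 = growth at the plate median or of vehicle wells; lower values mean less growth of the strain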
# Conditions: S. cerevisiae deletion strains, growth OD
compound,measurement,setting,value
C[C@H](CCC(=O)O)[C@H]1CCC2C3C(CC[C@@]21C)[C@@]1(C)CC[C@@H](O)C[C@H]1C[C@@H]3O (stereo partly specified),normalized growth,"locus YAL013W, strain DEP1, hits give low values",0.984
same,normalized growth,"locus YAL021C, strain ccr4, hits give low values",1.02
same,normalized growth,"locus YAL026C, strain drs2, hits give low values",0.997
same,normalized growth,"locus YAL030W, strain snc1, hits give low values",0.983
same,normalized growth,"locus YBL061C, strain skt5, hits give low values",0.986
same,normalized growth,"locus YBR009C, strain hhf1, hits give low values",1.03
same,normalized growth,"locus YBR021W, strain FUR4, hits give low values",0.988
same,normalized growth,"locus YBR023C, strain chs3, hits give low values",0.987
same,normalized growth,"locus YBR171W, strain sec66, hits give low values",0.961
same,normalized growth,"locus YBR229C, strain ROT2, hits give low values",0.985
same,normalized growth,"locus YBR231C, strain swc5, hits give low values",0.996
same,normalized growth,"locus YBR279W, strain paf1, hits give low values",1
same,normalized growth,"locus YCL011C, strain gbp2, hits give low values",1.02
same,normalized growth,"locus YCL016C, strain dcc1, hits give low values",1.04
same,normalized growth,"locus YCL029C, strain bik1, hits give low values",0.963
same,normalized growth,"locus YCL069W, strain vba3, hits give low values",0.991
same,normalized growth,"locus YCR088W, strain abp1, hits give low values",0.989
same,normalized growth,"locus YDL005C, strain med2, hits give low values",0.989
same,normalized growth,"locus YDL035C, strain GPR1, hits give low values",0.992
same,normalized growth,"locus YDL040C, strain nat1, hits give low values",0.983
same,normalized growth,"locus YDL074C, strain BRE1, hits give low values",0.946
same,normalized growth,"locus YDL101C, strain DUN1, hits give low values",0.986
same,normalized growth,"locus YDL134C, strain PPH21, hits give low values",0.981
same,normalized growth,"locus YDL185W, strain tfp1, hits give low values",0.972
same,normalized growth,"locus YDL192W, strain arf1, hits give low values",0.979
same,normalized growth,"locus YDR001C, strain nth1, hits give low values",0.982
same,normalized growth,"locus YDR069C, strain doa4, hits give low values",0.954
same,normalized growth,"locus YDR101C, strain arx1, hits give low values",0.986
same,normalized growth,"locus YDR137W, strain rgp1, hits give low values",0.821 (active)
same,normalized growth,"locus YDR150W, strain NUM1, hits give low values",0.997
same,normalized growth,"locus YDR159W, strain sac3, hits give low values",1.04
same,normalized growth,"locus YDR162C, strain NBP2, hits give low values",0.989
same,normalized growth,"locus YDR195W, strain ref2",0.94
same,normalized growth,"locus YDR297W, strain sur2, hits give low values",0.989
same,normalized growth,"locus YDR318W, strain mcm21, hits give low values",0.977
same,normalized growth,"locus YDR334W, strain swr1, hits give low values",0.961
same,normalized growth,"locus YDR335W, strain msn5, hits give low values",0.981
same,normalized growth,"locus YDR388W, hits give low values",0.98
same,normalized growth,"locus YDR392W, strain spt3, hits give low values",1.1
same,normalized growth,"locus YDR502C, strain sam2, hits give low values",0.984
same,normalized growth,"locus YEL003W, strain gim4, hits give low values",0.976
same,normalized growth,"locus YEL037C, strain rad23, hits give low values",1
same,normalized growth,"locus YEL061C, strain CIN8 (second series), hits give low values",0.983
same,normalized growth,"locus YEL061C, strain CIN8, hits give low values",0.99
same,normalized growth,"locus YER015W, strain faa2, hits give low values",1.03
same,normalized growth,"locus YER016W, strain bim1, hits give low values",0.998
same,normalized growth,"locus YER110C, hits give low values",0.984
same,normalized growth,"locus YER111C, strain swi4, hits give low values",0.979
same,normalized growth,"locus YER155C, strain BEM2 (second series), hits give low values",1.02
same,normalized growth,"locus YER155C, strain BEM2, hits give low values",0.99
same,normalized growth,"locus YER167W, strain BCK2, hits give low values",0.988
same,normalized growth,"locus YFR010W, strain ubp6, hits give low values",0.969
same,normalized growth,"locus YGL078C, strain dbp3, hits give low values",0.967
same,normalized growth,"locus YGL086W, strain mad1, hits give low values",0.985
same,normalized growth,"locus YGL167C, strain pmr1, hits give low values",0.974
same,normalized growth,"locus YGL173C, strain kem1, hits give low values",0.951
same,normalized growth,"locus YGL227W, strain vid30, hits give low values",0.998
same,normalized growth,"locus YGL240W, strain doc1, hits give low values",0.982
same,normalized growth,"locus YGL248W, strain PDE1, hits give low values",0.996
same,normalized growth,"locus YGL253W, strain hxk2, hits give low values",1.02
same,normalized growth,"locus YGR078C, strain PAC10, hits give low values",0.99
same,normalized growth,"locus YGR135W, strain pre9, hits give low values",0.975
same,normalized growth,"locus YGR229C, strain SMI1, hits give low values",0.99
same,normalized growth,"locus YGR252W, strain gcn5, hits give low values",1.09
same,normalized growth,"locus YHR013C, strain ard1, hits give low values",1.03
same,normalized growth,"locus YHR027C, strain rpn1, hits give low values",1
same,normalized growth,"locus YHR030C, strain SLT2, hits give low values",1 and 0.948
same,normalized growth,"locus YHR079C, strain IRE1 (second series), hits give low values",0.974
same,normalized growth,"locus YHR079C, strain IRE1, hits give low values",0.945
same,normalized growth,"locus YHR094C, strain hxt1, hits give low values",0.982
same,normalized growth,"locus YHR129C, strain ARP1, hits give low values",1
same,normalized growth,"locus YHR142W, strain chs7, hits give low values",0.999
same,normalized growth,"locus YHR200W, strain rpn10, hits give low values",1
same,normalized growth,"locus YIL066C, strain RNR3, hits give low values",0.98
same,normalized growth,"locus YIL073C, strain SPO22, hits give low values",1.01
same,normalized growth,"locus YIL125W, strain kgd1, hits give low values",0.992
same,normalized growth,"locus YIR030C, strain dcg1, hits give low values",0.982
same,normalized growth,"locus YJL092W, strain hpr5, hits give low values",0.985
same,normalized growth,"locus YJL095W, strain BCK1 (second series), hits give low values",0.988
same,normalized growth,"locus YJL095W, strain BCK1, hits give low values",0.95 and 0.958
same,normalized growth,"locus YJL115W, strain asf1, hits give low values",0.984
same,normalized growth,"locus YJL129C, strain trk1, hits give low values",0.99
same,normalized growth,"locus YJL134W, strain LCB3, hits give low values",0.994
same,normalized growth,"locus YJL154C, strain vps35, hits give low values",0.983
same,normalized growth,"locus YJL164C, strain tpk1, hits give low values",1.04
same,normalized growth,"locus YJL166W, strain qcr8, hits give low values",0.933
same,normalized growth,"locus YJL168C, strain set2, hits give low values",0.982
same,normalized growth,"locus YJL187C, strain SWE1 (second series), hits give low values",0.975
same,normalized growth,"locus YJR043C, strain POL32, hits give low values",0.985
same,normalized growth,"locus YJR066W, strain TOR1, hits give low values",0.937
same,normalized growth,"locus YJR075W, strain HOC1, hits give low values",0.991

# Reference: PubChem BioAssay AID1159580 (chemical genetic matrix, 2015)
